# From PubChem
# Most compounds without a hit are left out; they make up all but 2% or so of the library.
# M4 PAM = positive allosteric modulators of human muscarinic M4 receptor; P08173; CHO-K1 hM4/Gqi5, Fluo-8 calcium fluorescence, ACh EC20; 0% = ACh EC20, 100% = maximal ACh; activation, % at 3 µM; 0.4% of 360,000 active;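 active = activation above its plate's cutoff, the mean activation of sample wells plus 3 SD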
# Target sequence (P08173 whole entry, looked up): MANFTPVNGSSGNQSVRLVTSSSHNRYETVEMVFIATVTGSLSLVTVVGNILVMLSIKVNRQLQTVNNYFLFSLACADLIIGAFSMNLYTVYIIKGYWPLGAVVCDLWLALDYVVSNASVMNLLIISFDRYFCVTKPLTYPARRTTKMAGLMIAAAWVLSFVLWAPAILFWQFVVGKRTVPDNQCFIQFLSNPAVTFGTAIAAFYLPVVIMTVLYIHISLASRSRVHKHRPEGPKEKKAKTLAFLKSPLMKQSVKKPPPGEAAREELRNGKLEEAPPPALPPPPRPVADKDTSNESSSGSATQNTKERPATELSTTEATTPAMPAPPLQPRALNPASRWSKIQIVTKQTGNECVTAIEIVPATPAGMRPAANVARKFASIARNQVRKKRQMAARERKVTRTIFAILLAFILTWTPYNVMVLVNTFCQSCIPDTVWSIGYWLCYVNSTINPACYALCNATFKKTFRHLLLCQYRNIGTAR
# M4 antag = blocks acetylcholine activation of human M4 receptor; P08173; CHO-hM4 cells, ACh EC80, Fluo-8 calcium fluorescence; inhibition, % at 3 µM; 0.73% of 360,000 active; AID 624125;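 active = inhibition above its plate's cutoff, the mean inhibition of sample wells plus 3 SD, cut at about 27% in these data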;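 also: 0% = acetylcholine EC80 with DMSO and 100% = DMSO without agonist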
# CHO-K1 Ca PAM = counter-screen for M1 PAMs: effect in parental CHO-K1 cells; activation, % at 3 µM; ATP EC20, Fluo-8 calcium fluorescence; 0% at ATP EC20, 100% at ATP max; 0.02% of 360,000 active; AID 602247;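 active = activation above the run cutoff, the mean activation of all test compounds plus 3 SD, cut at about 40% in these data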;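 also: peak over basal fluorescence ratio in a 140 s read after ATP addition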
# CHO-K1 Ca antag = counter-screen for M1 antagonists: effect in parental CHO-K1 cells; ATP-induced calcium, Fluo-8 fluorescence; inhibition, % at 3 µM; 0.6% of 360,000 active;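 active = inhibition above a per-plate cutoff, the plate's mean sample inhibition plus 3 SD, cut at about 24% in these data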;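 also: 0% = DMSO plus EC80 ATP and 100% = DMSO alone without ATP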
# M1 ag parental = counter-screen for M1 agonists: effect in parental CHO-K1 cells | Fluo-8 calcium fluorescence; scaled to maximal ATP response, vehicle zero | AID 602248 | 0.48% of 360,000 active | activation, % at 3 µM; in the data active = activation above about 15%;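 also: untransfected CHO-K1 host cells lacking M1 receptor as counterscreen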
# M4 ag = agonists of human muscarinic M4 receptor (CHRM4); 0.14% of 360,000 active; CHO-K1 hM4/Gqi5, Fluo-8 calcium fluorescence; vehicle 0%, full acetylcholine response 100%; activation, % at 3 µM; AID 624127;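 active = activation above the run mean over all test wells plus 3 SD, cut at about 32% in these data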;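 also: peak over basal fluorescence ratio per well then scaled between controls; 0% = DMSO wells and 100% = acetylcholine at EC100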
# Numbers without * were called inactive.
SMILES,M4 PAM,M4 antag,CHO-K1 Ca PAM,CHO-K1 Ca antag,M1 ag parental,M4 ag
S=C(NCc1ccccc1)Nc1ccc(Cl)cc1,-12,5,-4,22,12,20
CCCCOC(=O)CCc1c(C)[nH]c(=O)c(C#N)c1C,26*,-2,15,-14,0,1
Cn1cc(C(=O)c2cccc(Cl)c2)cc1C#N,26*,6,-5,3,0,6
COc1ccccc1NC(=O)COC(=O)C1CCCC1,4,-6,-2,12,-1,1
Cc1ccc(N2C(=O)C3N=NN(CC(=O)N4N=C(c5ccccc5)CC4c4ccccc4)C3C2=O)cc1 (centres undefined),-6,4,-20,24*,-1,0
CCC(=O)NC(c1ccccc1Cl)c1c(O)ccc2ccccc12 (centres undefined),6,-1,22,-15,2,1
CCC(C)N(CCNC(=O)CC1Oc2ccccc2NC1=O)C1CCCCC1 (centres undefined),-14,45*,14,-6,0,0
CCCSc1nnc(NC(=O)Nc2ccc(C)cc2)s1,-3,-2,5,-7,2,1
O=C1COc2ccc(C(=O)CSc3nnc(Cc4ccccc4)o3)cc2N1,4,-6,8,-3,2,2
CCOC(=O)c1ccc(NC(=O)c2cccc(S(=O)(=O)N3CCOCC3)c2)cc1,-17,38*,7,7,8,20
Cc1ccc(OCc2cn3cccnc3n2)cc1,12,-2,-4,67*,95*,1
CSc1ccccc1C(=O)C1CCCN(S(=O)(=O)c2c(C)noc2C)C1 (centres undefined),13,-21,-13,-14,1,1
Cc1cccc(S(=O)(=O)NC(=O)C2(C)CCN2C(=O)c2ccc(C3CCCCC3)cc2)c1 (centres undefined),4,-12,2,4,0,0
CCCCC[C@H](O)/C=C/[C@H]1CCC(=O)[C@@H]1CCCCCCC(=O)N1CCCCC1CO (some centres undefined),-15,25,5,53*,16*,26
COC(=O)C1=C(N)Oc2cc(C)n(Cc3cccnc3)c(=O)c2C1c1ccc(OC)c(OC)c1OC (centres undefined),14,-4,2,-15,0,0
Cc1ccccc1N(CC(=O)N/N=C/c1ccc(F)cc1)C(=O)c1ccccc1,2,3,-5,4,0,0
Cc1ccc(NC(=O)CSC2=NN3CCCC(=O)N=C3S2)cc1Cl,-3,3,12,2,16*,13
c1ccc(CNc2nc(NCc3ccccc3)c3sccc3n2)cc1,-16,71*,-12,14,28*,89*
Cc1ccccc1CNC(=O)c1ccccc1,5,2,-6,-9,0,0
CCOc1cc(C(=O)N2CCCC2)cc(OCC)c1OCC,4,5,-7,26*,0,-1
O=C(Nc1ccc(OC(F)F)c(Cl)c1)Nc1ccc2c(c1)OCO2,-10,3,4,27*,8,11
Nc1cc(=O)[nH]c(SCC(=O)Nc2cc(S(=O)(=O)N3CCCCC3)ccc2Cl)n1,11,-5,-1,-8,0,1
CSc1ccc(CN2CCN(C3CCCC3)C(CCO)C2)cc1 (centres undefined),-27,57*,19,-20,1,2
O=C(CCN1C(=O)/C(=C\c2ccccc2)SC1=S)N1CCCCC1,0,4,11,11,15*,2
CCc1nn(C(C)C(=O)N2CCN(c3ccc(OC)cc3)CC2)c(=O)c2cc3occc3n12 (centres undefined),6,-7,7,-11,0,0
SMILES,M4 PAM,M4 antag,CHO-K1 Ca PAM,CHO-K1 Ca antag,M1 ag parental,M4 ag
COc1ccc([C@H]2N[C@]3(CCCN(Cc4ccc(F)cc4)C3=O)[C@H]3C(=O)N(Cc4ccccc4)C(=O)[C@@H]23)cc1,2,-10,-12,8,0,4
Fc1cc(Cl)ccc1Nc1nc(NCc2ccccc2)nc2ccsc12,-7,6,14,-8,1,1
Nc1ncnc2nc(SCc3ccc(Cl)cc3Cl)[nH]c12,0,-5,5,1,2,4
CCCc1c(C(=O)N/N=C(\C)CCc2ccccc2)nnn1-c1nonc1N,15*,-26,26,-9,1,2
CC1(C(=O)NS(=O)(=O)C2CC2)CCCN(C(=O)c2ccccc2OC(F)(F)F)C1 (centres undefined),8,-18,-5,-2,0,1
Cn1c(=NC(=O)COc2ccccc2)sc2ccccc21,-6,-6,12,-9,4,3
Cc1cc(C)cc(C(=O)NCC(=O)OCC(=O)NC2CCCc3ccccc32)c1 (centres undefined),-2,2,4,-4,-1,0
CC(=O)NC(Cc1cc(C)ccc1C)C(=O)N1CCN(C(=O)c2ccc([N+](=O)[O-])cc2)CC1 (centres undefined),9,1,9,-5,0,0
O=C(COC(=O)c1ccc(Cl)c(S(=O)(=O)N2CCCCC2)c1)NCCc1ccccc1,-1,-5,-24,25*,0,4
CCC(C)Nc1nc(-c2ccccn2)nc2ccccc12 (centres undefined),22*,-18,-6,4,1,9
CCOC(=O)Nc1cccc(OCC(=O)Nc2ccccc2OCC)c1,-3,2,-6,24*,1,3
CCOc1ccc(NC(=O)COc2ccc(C(=O)NCCc3ccccc3)cc2)cc1,-7,11,-12,29*,1,1
Cc1ccc(S(=O)(=O)NCc2cccnc2)cc1,-1,9,5,2,2,1
Oc1ccc(Br)cc1-c1cc(-c2ccccc2F)[nH]n1,4,0,-4,26*,0,1
CC1CCN(Cc2ccc(NC(=O)CC3Oc4ccccc4NC3=O)cc2)CC1 (centres undefined),-14,97*,15,-1,1,2
CCOC(=O)c1c(C)[nH]c(C(=O)OCC(=O)Nc2sccc2C(N)=O)c1C,-11,13,-4,6,17*,19
COc1cccc(S(=O)(=O)Nc2cccc(C(=O)N3CCOCC3)c2)c1,-17,36*,16,-6,1,1
CCOC(=O)N1CCN(C(=O)c2ccc3nc(N4CCC(C)CC4)sc3c2)CC1,16*,-2,11,-8,1,2
Cc1c(CNC(=O)C2CCC(=O)N(CCc3ccccc3)C2)cnn1C (centres undefined),21*,-3,-12,-6,0,0
COc1ccc(OC)c(C(=O)CCCC(=O)c2cc(OC)ccc2OC)c1,-6,31*,-3,-5,4,2
CC(=O)c1cccc(NC(=O)c2cccc(S(=O)(=O)N3CCOCC3)c2)c1,-1,5,8,-16,3,3
